Source: PubChem BioAssay (NCATS)
Several values for one entry are separate records, joined by “and”; a condition that tells them apart may be missing. Equal values may be shown once. Inconclusive results are not listed. A call without a number means that no potency is given here. A number with no mark means an inactive call. Activity calls are given as the source filed them. Calls follow the shape of the dose curve; as a rule, active = well fitted curve in the direction sought with a large enough effect; inconclusive = small, poorly fitted or top-dose-only effect, or another doubt; inactive = no such curve, though single readings can be large; an effect the other way counts as inactive or inconclusive.

Tests used:
CRL-7250 = normal cell line; assay: Cytotoxic Profiling of Annotated Libraries Using Quantitative High-Throughput Screening (AID 1296008); conditions: Five cell lines viability, CellTiter-Glo ATP luminescence, 48-72 h; max response: stronger effect = lower value; also: nearly all actives have a fitted effect of over 60% in size
In short: (§1)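 Cells exposed to compounds for 48 or 72 hr at 37 degrees Celsius. Viability read as ATP-coupled luminescence with CellTiter-Glo after 10 min at room temperature.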

HEK293 = assay: as above; conditions: Five cell lines viability, CellTiter-Glo ATP luminescence, 48-72 h; max response: stronger effect = lower value
In short: as §1

HaCat = assay: as above; conditions: Five cell lines viability, CellTiter-Glo ATP luminescence, 48-72 h; max response: stronger effect = lower value
In short: as §1

KB-3-1 = assay: as above; conditions: Five cell lines viability, CellTiter-Glo ATP luminescence, 48-72 h; max response: stronger effect = lower value
In short: as §1

NIH3T3 [1] = assay: as above; conditions: Five cell lines viability, CellTiter-Glo ATP luminescence, 48-72 h; max response: stronger effect = lower value
In short: as §1

MCC-13 = assay: qHTS assay to identify novel small-molecules to repurpose for Merkel cell carcinoma treatment (AID 1296009); conditions: MCC and control cell lines, CellTiter-Glo viability, 72 h; series mostly up to 46 µM; also: nearly all actives have a fitted effect of over 60% in size
In short: (§2)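 Cells were treated for 72 hr at 37 degree celsius with compounds in 8- or 11-point dose response. Viability was read by CellTiter-Glo luminescence, normalized to no-cell (cytotoxicity) and DMSO controls.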

MCC-26 = assay: as above; conditions: MCC and control cell lines, CellTiter-Glo viability, 72 h; series mostly up to 46 µM
In short: as §2

MKL-1 = assay: as above; conditions: MCC and control cell lines, CellTiter-Glo viability, 72 h; series mostly up to 46 µM
In short: as §2

MKL-2 = assay: as above; conditions: MCC and control cell lines, CellTiter-Glo viability, 72 h; series mostly up to 46 µM
In short: as §2

UISO = assay: as above; conditions: MCC and control cell lines, CellTiter-Glo viability, 72 h; series mostly up to 46 µM
In short: as §2

WaGa = assay: as above; conditions: MCC and control cell lines, CellTiter-Glo viability, 72 h; series mostly up to 46 µM
In short: as §2

C33A = assay: Primary qHTS to identify gynecologic anti-cancer compounds using libraries of approved drugs and bioactive compounds (AID 1345084); conditions: Gynecologic cancer cell panel viability, ATPlite luminescence, 48 h; series mostly up to 57.5 µM; also: nearly all actives have a fitted effect of over 55% in size
In short: (§3)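 Cells, 1,000 per well, plated 16 h, then exposed 48 h at 37 C to compounds. Viability by ATPlite luminescence after 15 min at room temperature.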

CAOV3 = assay: as above; conditions: Gynecologic cancer cell panel viability, ATPlite luminescence, 48 h; series mostly up to 57.5 µM
In short: as §3

CASKI = assay: as above; conditions: Gynecologic cancer cell panel viability, ATPlite luminescence, 48 h; series mostly up to 57.5 µM
In short: as §3

Es-2 = assay: as above; conditions: Gynecologic cancer cell panel viability, ATPlite luminescence, 48 h; series mostly up to 57.5 µM
In short: as §3

HeLa = assay: as above; conditions: Gynecologic cancer cell panel viability, ATPlite luminescence, 48 h; series mostly up to 57.5 µM
In short: as §3

Hek293T = assay: as above; conditions: Gynecologic cancer cell panel viability, ATPlite luminescence, 48 h, control line for the selectivity index; series mostly up to 57.5 µM
In short: as §3

NIH3T3 [2] = assay: qHTS assay to identify novel small-molecules to repurpose for Merkel cell carcinoma treatment (AID 1296009); conditions: MCC and control cell lines, CellTiter-Glo viability, 72 h; series mostly up to 44.8 µM; also: nearly all actives have a fitted effect of over 60% in size
In short: as §2
Potency is read from the fitted curve at half-maximal effect.

O=S(=O)(O)c1ccc2cc(N=Nc3cc(S(=O)(=O)O)c4cccnc4c3O)ccc2c1
max response (CRL-7250): -1.21% | max response (HEK293): -8.8% and -0.547% | max response (HaCat): -5.73% and 2.13% | max response (KB-3-1): -11.7% and -5.81% | max response (NIH3T3 [1]): -3.13% and 2.59% | Potency (MCC-13): inactive | Potency (MCC-26): inactive | Potency (MKL-1): inactive | Potency (MKL-2): inactive | Potency (UISO): inactive | Potency (WaGa): inactive | Potency (C33A): inactive | Potency (CAOV3): inactive | Potency (CASKI): inactive | Potency (Es-2): inactive | Potency (HeLa): inactive | Potency (Hek293T): inactive

CCCCCOC(=O)Nc1nc(=O)n([C@@H]2O[C@H](C)[C@@H](O)C2O)cc1F (stereo not given in full)
max response (CRL-7250): 0.279% | max response (HEK293): -5.3% | max response (HaCat): -7.75% | max response (KB-3-1): -1.34% | max response (NIH3T3 [1]): 2.26% | Potency (MCC-13): inactive | Potency (MCC-26): inactive | Potency (MKL-1): inactive | Potency (MKL-2): inactive | Potency (UISO): inactive | Potency (WaGa): inactive

CSc1cccc(Nc2ncc3cc(-c4c(Cl)cccc4Cl)c(=O)n(C)c3n2)c1
Potency (CRL-7250): 235 nM (active) | Potency (HEK293): 13.2 µM (active) | max response (HaCat): -17.3% | max response (KB-3-1): 7.1% | Potency (NIH3T3 [1]): 0.332 µM (active) | Potency (MCC-13): inactive | Potency (MKL-1): inactive | Potency (MKL-2): inactive | Potency (WaGa): inactive

CCOc1ccccc1N=Nc1c(C)[nH]n(-c2nc(-c3ccccc3)cs2)c1=O
max response (CRL-7250): -16.1% | max response (HEK293): -20.4% | max response (HaCat): -4.82% | max response (KB-3-1): -0.405% | max response (NIH3T3 [1]): -3.32% | Potency (MCC-13): inactive | Potency (MCC-26): inactive | Potency (MKL-1): inactive | Potency (MKL-2): inactive | Potency (UISO): inactive | Potency (WaGa): inactive

OC1CCC(Nc2ncc3nc(Nc4c(F)cc(F)cc4F)n([C@@H]4CCOC4)c3n2)CC1 (stereo not given in full)
outcome (CRL-7250): inactive | max response (HEK293): -2.09% | max response (HaCat): -6.12% | max response (KB-3-1): 8.34% | outcome (NIH3T3 [1]): inactive | Potency (MCC-13): inactive | Potency (MCC-26): inactive | Potency (MKL-1): inactive | Potency (MKL-2): inactive | Potency (NIH3T3 [2]): inactive | Potency (UISO): inactive | Potency (WaGa): inactive

N#Cc1ccc(Oc2ccc3c(c2)COB3O)cc1
outcome (CRL-7250): inactive | max response (HEK293): -0.565% | max response (HaCat): -2.09% and 3.76% | max response (KB-3-1): -8.17% and -9.93% | max response (NIH3T3 [1]): -0.632% and -20.3% | Potency (MCC-13): inactive | Potency (MCC-26): inactive | Potency (MKL-1): inactive | Potency (MKL-2): inactive | Potency (UISO): inactive | Potency (WaGa): inactive | Potency (C33A): inactive | Potency (CAOV3): inactive | Potency (CASKI): inactive | Potency (Es-2): inactive | Potency (Hek293T): inactive

CCc1cccc(CC)c1NC(=O)N1Cc2[nH]nc(NC(=O)c3ccc(N4CCN(C)CC4)cc3)c2C1
Potency (CRL-7250): 16.6 µM (active) and 10.3 µM (active) | Potency (HEK293): 8.2 µM (active) | Potency (HaCat): 26.4 µM (active) and 18.4 µM (active) | Potency (KB-3-1): 7.43 µM (active) and 4.61 µM (active) | Potency (NIH3T3 [1]): 13.2 µM (active) | Potency (MCC-13): inactive | Potency (MCC-26): 20.9 µM (active) | Potency (MKL-2): inactive | Potency (UISO): inactive | Potency (C33A): inactive | Potency (Es-2): inactive | Potency (HeLa): 3.16 µM (active) | Potency (Hek293T): inactive

O=C(O)c1nc(=O)[nH]c(=O)[nH]1
max response (CRL-7250): 1.07% | max response (HEK293): -17.5% | max response (HaCat): 1.83% | max response (KB-3-1): 13.7% and 2.52% | max response (NIH3T3 [1]): 0.163% | Potency (MCC-13): inactive | Potency (MCC-26): inactive | Potency (MKL-1): inactive | Potency (MKL-2): inactive | Potency (UISO): inactive | Potency (WaGa): inactive

COc1cccc(OC)c1-c1cc(C(=O)NC2(C(=O)O)C3CC4CC(C3)CC2C4)nn1-c1ccnc2cc(Cl)ccc12 (stereo not given)
max response (CRL-7250): -4.21% | max response (HEK293): -21.7% | max response (HaCat): -12% | outcome (KB-3-1): inactive | outcome (NIH3T3 [1]): inactive | Potency (MCC-13): inactive | Potency (MCC-26): inactive | Potency (MKL-1): inactive | Potency (MKL-2): inactive | Potency (NIH3T3 [2]): inactive | Potency (UISO): inactive | Potency (WaGa): inactive

Cc1c(C(=O)Nc2ccc(N3C[C@@H](C)O[C@@H](C)C3)nc2)cccc1-c1ccc(OC(F)(F)F)cc1
max response (CRL-7250): -6.66% | Potency (HEK293): 5.26 µM (active) | Potency (HaCat): 9.35 µM (active) | max response (KB-3-1): -8.91% | Potency (NIH3T3 [1]): 20.9 µM (active) | Potency (MCC-13): inactive | Potency (MCC-26): inactive | Potency (MKL-1): inactive | Potency (MKL-2): inactive | Potency (WaGa): inactive | Potency (C33A): inactive | Potency (CAOV3): inactive | Potency (CASKI): inactive | Potency (Es-2): inactive | Potency (HeLa): inactive | Potency (Hek293T): inactive

NC[C@H]1O[C@H](O[C@@H]2[C@@H](O)[C@@H](O[C@H]3O[C@H](CO)[C@@H](O)[C@H](N)[C@@H]3O)[C@H](N)C[C@@H]2N)[C@H](O)[C@@H](O)[C@H]1O
max response (CRL-7250): -1.7% | max response (HEK293): -2.16% | max response (HaCat): -1.4% | max response (KB-3-1): 4.43% | max response (NIH3T3 [1]): -1.04% | Potency (MCC-13): inactive | Potency (MCC-26): inactive | Potency (MKL-2): inactive | Potency (UISO): inactive | Potency (WaGa): inactive

O=c1[nH]c(=O)n([C@H]2C[C@@H](O)[C@@H](CO)O2)cc1I
max response (CRL-7250): -2.59% | max response (HEK293): -22.9% | max response (HaCat): 1.35% | outcome (KB-3-1): inactive | max response (NIH3T3 [1]): 3.2% | Potency (MCC-13): inactive | Potency (MCC-26): inactive | Potency (MKL-1): inactive | Potency (MKL-2): inactive | Potency (WaGa): inactive

Cc1cccc2c1CC[C@H](CN1CCC(c3c(Cl)cccc3Cl)CC1)C[C@@H]2O
max response (CRL-7250): -6.89% and 0.148% | Potency (HEK293): 14.6 µM (active) | max response (HaCat): 1.39% | max response (KB-3-1): -8.1% | max response (NIH3T3 [1]): -20.2% | Potency (MCC-26): inactive | Potency (MKL-1): inactive | Potency (MKL-2): inactive | Potency (WaGa): inactive | Potency (C33A): inactive | Potency (CAOV3): inactive | Potency (CASKI): inactive | Potency (Es-2): inactive

O[C@@H](COc1cccc2ncccc12)CN1CCN(C2c3ccccc3[C@@H]3[C@H](c4ccccc42)C3(F)F)CC1 (stereo not given in full)
outcome (CRL-7250): inactive | Potency (HEK293): 10.6 µM (active) and 18.4 µM (active) | max response (HaCat): -3.25% | max response (KB-3-1): 2.31% | outcome (NIH3T3 [1]): inactive | Potency (MCC-13): inactive | Potency (MCC-26): inactive | Potency (NIH3T3 [2]): inactive | Potency (C33A): inactive | Potency (CAOV3): inactive | Potency (CASKI): inactive | Potency (Es-2): inactive | Potency (HeLa): inactive | Potency (Hek293T): inactive
